Measured values reported in the supplement of paper PMC10849652.
About 7,900 targets were measured; listed, in parts, are those with a hit and a random draw of the rest. About 0.6% of all pairs of compound and target were hits.

Assays:
Test in all cases: log2 fold change, soluble protein after heating vs DMSO (PISA); higher = thermal stabilisation; K562 cells, 10 uM, 30 min; active = over 0.2 and 3.5 SD of the protein, either way, in both replicates (recomputed)
IRAK-1-4 Inhibitor I = compound: C1COCCN1CCN2C3=CC=CC=C3N=C2NC(=O)C4=CC(=CC=C4)[N+](=O)[O-] [IRAK-1-4 Inhibitor I]
Method in brief: (§1)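 K562 cells (2×10^6 cells/mL) were treated with 10 μM compound for 30 min, and aliquots were heated for 3 min over 48°C-58°C. Pooled aliquots were extracted in PBS with 0.5% NP-40 at 4°C, and the supernatant after 21,000xg for 90 min was measured by TMTpro 16plex LC-MS/MS with channel sums equalised. Reported thermal stability, relative to control samples and from duplicates, is a log2 fold change.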

ibrutinib = compound: C=CC(=O)N1CCC[C@@H](n2nc(-c3ccc(Oc4ccccc4)cc3)c3c(N)ncnc32)C1 [ibrutinib]
Method in brief: as §1

[1] = compound: CC(=O)c1cnc2ccc(-c3cc(Cl)c(O)c(Cl)c3)nc2c1N[C@H]1CC[C@H](CN(C)C)CC1
Method in brief: as §1

ralimetinib = compound: CC(C)(C)Cn1c(N)nc2ccc(-c3[nH]c(C(C)(C)C)nc3-c3ccc(F)cc3)nc21 [ralimetinib]
Method in brief: as §1

[2] = compound: CC(C)(O)CC(=O)NCCn1ccc2ncnc(Nc3ccc(Oc4cccc(C(F)(F)F)c4)c(Cl)c3)c21
Method in brief: as §1

[3] = compound: CC(C)C1=C2N=C(C=C(N2N=C1)NCC3=CC=CC=C3)NCCCCCCN
Method in brief: as §1

[4] = compound: CC(C)C[C@@H](C=O)NC(=O)[C@H](CC(C)C)NC(=O)[C@H](CC(C)C)NC(=O)OCc1ccccc1
Method in brief: as §1

pinometostat = compound: CC(C)N(C[C@H]1O[C@@H](n2cnc3c(N)ncnc32)[C@H](O)[C@@H]1O)[C@H]1C[C@@H](CCc2nc3cc(C(C)(C)C)ccc3[nH]2)C1 [pinometostat]
Method in brief: as §1

[5] = compound: CC1=C(C(CC(=O)N1)C2=CC=C(C=C2)C(F)(F)F)C(=O)NC3=C(C=C4C(=C3)C=NN4)F
Method in brief: as §1

[6] = compound: CC1=C(C2=C(C=C1)C(=O)C3=CC=CC=C3N2CCCN)C
Method in brief: as §1

[7] = compound: CC1=C(C=C(C=C1)NC(=O)C2=CC(=CC=C2)C(C)(C)C#N)NC3=CC4=C(C=C3)N=CN(C4=O)C
Method in brief: as §1

[8] = compound: CC1=C(C=C(C=C1)NC(=O)C2=CC(=CC=C2)N(C)C)NC(=O)C3=CC=C(C=C3)O
Method in brief: as §1

[9] = compound: CC1=CC=C(C=C1)SC2=C3C=C(SC3=CN=C2)C(=O)N
Method in brief: as §1

[10] = compound: CC1=NC(=CC=C1)C2=C(N=C(N2)C(C)(C)C)C3=CC4=NC=CN=C4C=C3
Method in brief: as §1

Nexturastat A = compound: CCCCN(Cc1ccc(C(=O)NO)cc1)C(=O)Nc1ccccc1 [Nexturastat A]
Method in brief: as §1

vemurafenib = compound: CCCS(=O)(=O)Nc1ccc(F)c(C(=O)c2c[nH]c3ncc(-c4ccc(Cl)cc4)cc23)c1F [vemurafenib]
Method in brief: as §1

[11] = compound: CCCS(=O)(=O)Nc1ccc(F)c(C(=O)c2c[nH]c3ncc(Cl)cc23)c1F
Method in brief: as §1

[12] = compound: CCCc1cc(C)[nH]c(=O)c1CNC(=O)c1cc(-c2ccnc(N3CCN(C)CC3)c2)cc2c1cnn2C(C)C
Method in brief: as §1

givinostat = compound: CCN(CC)Cc1ccc2cc(COC(=O)Nc3ccc(C(=O)NO)cc3)ccc2c1 [givinostat]
Method in brief: as §1

barasertib = compound: CCN(CCCOc1ccc2c(Nc3cc(CC(=O)Nc4cccc(F)c4)[nH]n3)ncnc2c1)CCOP(=O)(O)O [barasertib]
Method in brief: as §1

Measured: log2 fold change

NCKAP1 isoform 2 (UniProt Q9Y2A7)
Chain of UniProt Q9Y2A7 (Q9Y2A7 whole entry, looked up): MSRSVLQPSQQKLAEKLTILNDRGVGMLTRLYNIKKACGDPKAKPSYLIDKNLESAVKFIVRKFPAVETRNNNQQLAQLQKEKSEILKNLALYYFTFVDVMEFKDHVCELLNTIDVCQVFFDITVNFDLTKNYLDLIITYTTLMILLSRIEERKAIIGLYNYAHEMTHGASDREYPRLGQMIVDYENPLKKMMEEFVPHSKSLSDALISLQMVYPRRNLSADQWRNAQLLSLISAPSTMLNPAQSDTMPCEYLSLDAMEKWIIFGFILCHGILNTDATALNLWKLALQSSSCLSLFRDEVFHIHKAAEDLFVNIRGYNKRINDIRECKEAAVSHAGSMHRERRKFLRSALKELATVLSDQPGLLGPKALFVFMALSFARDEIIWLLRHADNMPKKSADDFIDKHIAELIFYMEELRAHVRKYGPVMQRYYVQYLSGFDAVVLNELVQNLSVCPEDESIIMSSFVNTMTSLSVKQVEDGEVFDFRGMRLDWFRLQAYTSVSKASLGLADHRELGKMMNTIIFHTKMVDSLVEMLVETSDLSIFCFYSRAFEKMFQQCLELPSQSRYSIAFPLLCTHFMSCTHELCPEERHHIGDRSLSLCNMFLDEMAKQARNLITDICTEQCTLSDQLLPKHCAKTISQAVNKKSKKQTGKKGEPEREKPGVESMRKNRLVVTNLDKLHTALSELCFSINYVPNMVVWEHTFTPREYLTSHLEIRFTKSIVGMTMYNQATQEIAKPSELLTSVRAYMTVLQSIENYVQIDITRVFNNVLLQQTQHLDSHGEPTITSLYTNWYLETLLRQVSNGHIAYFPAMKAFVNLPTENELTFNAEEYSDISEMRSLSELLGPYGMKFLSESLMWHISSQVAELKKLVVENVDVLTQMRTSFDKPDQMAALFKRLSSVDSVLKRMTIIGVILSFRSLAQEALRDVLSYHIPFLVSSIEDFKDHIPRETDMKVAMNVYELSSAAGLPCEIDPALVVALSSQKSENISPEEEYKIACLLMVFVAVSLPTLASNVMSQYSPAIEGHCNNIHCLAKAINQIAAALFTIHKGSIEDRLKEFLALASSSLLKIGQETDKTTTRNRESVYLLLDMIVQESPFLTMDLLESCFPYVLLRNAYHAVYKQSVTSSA
inactive: IRAK-1-4 Inhibitor I 0 | ibrutinib 0.002 | [1] -0.063 | ralimetinib 0.07 | [2] -0.038 | [3] -0.047 | [4] -0.037 | pinometostat 0.01 | [5] 0.017 | [6] -0.009 | [7] 0.039 | [8] 0.009 | [9] 0.004 | [10] 0.033 | Nexturastat A 0.02 | vemurafenib 0.036 | [11] 0.015 | [12] 0.064 | givinostat 0.021 | barasertib -0.009

NMT2 (UniProt O60551)
Chain of UniProt O60551 (O60551 whole entry, looked up): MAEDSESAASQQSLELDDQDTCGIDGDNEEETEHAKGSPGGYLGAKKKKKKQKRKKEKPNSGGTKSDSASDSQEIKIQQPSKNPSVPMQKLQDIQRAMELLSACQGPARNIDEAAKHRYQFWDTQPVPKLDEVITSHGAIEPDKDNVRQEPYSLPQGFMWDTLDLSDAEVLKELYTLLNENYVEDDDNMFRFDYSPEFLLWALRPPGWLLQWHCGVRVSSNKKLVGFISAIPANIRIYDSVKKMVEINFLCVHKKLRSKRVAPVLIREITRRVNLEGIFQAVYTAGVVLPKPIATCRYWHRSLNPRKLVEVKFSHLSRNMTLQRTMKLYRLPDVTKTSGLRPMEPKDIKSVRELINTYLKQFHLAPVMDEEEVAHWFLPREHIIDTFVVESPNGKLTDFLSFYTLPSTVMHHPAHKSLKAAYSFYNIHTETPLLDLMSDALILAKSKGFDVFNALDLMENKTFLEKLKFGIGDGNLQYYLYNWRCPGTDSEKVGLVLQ
inactive: IRAK-1-4 Inhibitor I 0.006 | ibrutinib 0.064 | [1] -0.031 | ralimetinib -0.017 | [2] -0.022 | [3] -0.125 | [4] -0.019 | pinometostat 0.053 | [5] 0.037 | [6] 0.01 | [7] 0.006 | [8] 0.018 | [9] 0.237 | [10] 0.024 | Nexturastat A -0.037 | vemurafenib -0.034 | [11] 0.031 | [12] 0.02 | givinostat -0.233 | barasertib 0

OSBP (UniProt P22059)
Chain of UniProt P22059 (P22059 whole entry, looked up): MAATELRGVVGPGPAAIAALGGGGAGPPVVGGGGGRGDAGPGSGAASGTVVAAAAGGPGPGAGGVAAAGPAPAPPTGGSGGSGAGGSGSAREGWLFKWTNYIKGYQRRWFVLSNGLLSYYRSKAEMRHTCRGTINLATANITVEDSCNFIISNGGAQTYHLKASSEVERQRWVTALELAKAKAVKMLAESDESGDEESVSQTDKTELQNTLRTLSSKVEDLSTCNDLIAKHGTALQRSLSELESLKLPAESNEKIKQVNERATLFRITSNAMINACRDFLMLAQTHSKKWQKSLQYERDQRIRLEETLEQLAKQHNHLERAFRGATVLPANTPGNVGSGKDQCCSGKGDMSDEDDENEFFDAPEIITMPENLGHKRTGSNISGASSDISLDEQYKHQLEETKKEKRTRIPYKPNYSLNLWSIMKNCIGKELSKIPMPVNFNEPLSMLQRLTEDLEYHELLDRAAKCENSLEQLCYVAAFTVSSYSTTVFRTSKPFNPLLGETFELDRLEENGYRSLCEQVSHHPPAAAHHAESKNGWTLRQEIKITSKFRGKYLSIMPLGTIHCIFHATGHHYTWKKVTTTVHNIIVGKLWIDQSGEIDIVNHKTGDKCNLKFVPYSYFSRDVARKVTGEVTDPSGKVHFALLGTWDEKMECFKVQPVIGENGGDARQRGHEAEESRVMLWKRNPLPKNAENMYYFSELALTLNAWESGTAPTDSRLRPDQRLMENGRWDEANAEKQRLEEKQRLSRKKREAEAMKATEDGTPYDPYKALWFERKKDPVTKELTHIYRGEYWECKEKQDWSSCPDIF
inactive: IRAK-1-4 Inhibitor I 0 | ibrutinib -0.067 | [1] -0.029 | ralimetinib -0.009 | [2] -0.076 | [3] 0.091 | [4] 0.017 | pinometostat -0.002 | [5] -0.052 | [6] 0.024 | [7] 0.098 | [8] -0.011 | [9] -0.028 | [10] 0.022 | Nexturastat A -0.073 | vemurafenib 0.015 | [11] 0.027 | [12] -0.003 | givinostat -0.052 | barasertib -0.001

NR2C2AP isoform 2 (UniProt Q86WQ0)
inactive: IRAK-1-4 Inhibitor I -0.126 | ibrutinib -0.003 | [1] -0.062 | ralimetinib -0.056 | [2] 0.012 | [3] 0.01 | [4] -0.026 | pinometostat -0.073 | [5] 0.057 | [6] 0.063 | [7] -0.053 | [8] -0.068 | [9] -0.007 | [10] 0.082 | Nexturastat A -0.101 | vemurafenib -0.026 | [11] 0.066 | [12] -0.085 | givinostat -0.035 | barasertib -0.002

NISCH (UniProt Q9Y2I1)
Chain of UniProt Q9Y2I1 (Q9Y2I1 whole entry, looked up): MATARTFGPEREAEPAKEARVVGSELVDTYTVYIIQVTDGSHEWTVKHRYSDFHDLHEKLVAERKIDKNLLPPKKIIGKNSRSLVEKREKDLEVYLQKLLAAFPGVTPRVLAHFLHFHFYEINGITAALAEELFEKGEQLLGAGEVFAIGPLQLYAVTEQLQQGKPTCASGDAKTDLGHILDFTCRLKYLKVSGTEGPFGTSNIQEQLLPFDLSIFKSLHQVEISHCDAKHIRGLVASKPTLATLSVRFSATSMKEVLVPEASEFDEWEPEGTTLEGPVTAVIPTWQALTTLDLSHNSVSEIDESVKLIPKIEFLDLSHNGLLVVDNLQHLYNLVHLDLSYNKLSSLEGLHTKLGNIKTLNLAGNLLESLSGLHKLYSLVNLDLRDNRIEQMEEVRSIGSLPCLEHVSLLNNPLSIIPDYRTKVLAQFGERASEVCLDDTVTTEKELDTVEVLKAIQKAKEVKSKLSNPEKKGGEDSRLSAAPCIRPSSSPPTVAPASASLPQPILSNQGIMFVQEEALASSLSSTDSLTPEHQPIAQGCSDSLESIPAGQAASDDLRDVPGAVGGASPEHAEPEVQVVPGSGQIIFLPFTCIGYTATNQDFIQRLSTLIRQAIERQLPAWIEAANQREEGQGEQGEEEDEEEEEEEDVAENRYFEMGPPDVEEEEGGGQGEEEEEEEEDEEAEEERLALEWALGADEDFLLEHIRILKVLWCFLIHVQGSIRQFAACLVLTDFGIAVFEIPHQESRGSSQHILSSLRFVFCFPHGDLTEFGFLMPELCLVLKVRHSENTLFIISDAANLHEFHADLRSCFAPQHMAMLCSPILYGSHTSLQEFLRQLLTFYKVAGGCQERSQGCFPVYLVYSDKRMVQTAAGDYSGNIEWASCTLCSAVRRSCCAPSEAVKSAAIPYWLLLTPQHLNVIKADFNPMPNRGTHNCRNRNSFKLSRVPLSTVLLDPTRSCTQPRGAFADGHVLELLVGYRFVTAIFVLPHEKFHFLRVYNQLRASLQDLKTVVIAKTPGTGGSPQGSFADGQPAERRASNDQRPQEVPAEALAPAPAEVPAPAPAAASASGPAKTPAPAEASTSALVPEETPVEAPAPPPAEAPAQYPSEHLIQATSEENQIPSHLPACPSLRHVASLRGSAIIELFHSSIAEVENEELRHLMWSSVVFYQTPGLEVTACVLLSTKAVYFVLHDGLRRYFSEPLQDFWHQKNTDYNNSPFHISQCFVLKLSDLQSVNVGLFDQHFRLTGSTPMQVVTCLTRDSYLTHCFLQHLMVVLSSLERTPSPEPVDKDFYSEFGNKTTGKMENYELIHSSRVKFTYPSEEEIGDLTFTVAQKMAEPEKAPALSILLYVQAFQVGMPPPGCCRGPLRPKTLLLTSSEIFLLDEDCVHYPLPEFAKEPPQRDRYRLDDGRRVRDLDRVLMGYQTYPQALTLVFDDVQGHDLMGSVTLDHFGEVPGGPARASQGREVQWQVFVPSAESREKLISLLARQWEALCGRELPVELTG
inactive: IRAK-1-4 Inhibitor I 0.053 | ibrutinib 0 | [1] -0.037 | ralimetinib 0.02 | [2] 0.007 | [3] -0.429 | [4] 0.028 | pinometostat 0.047 | [5] 0.018 | [6] 0.004 | [7] 0.009 | [8] -0.07 | [9] -0.054 | [10] -0.018 | Nexturastat A 0.094 | vemurafenib 0.055 | [11] 0.116 | [12] -0.077 | givinostat 0.032 | barasertib 0.075

NA, A0A0B4J2A0
inactive: IRAK-1-4 Inhibitor I 0.014 | ibrutinib -0.015 | [1] -0.072 | ralimetinib -0.023 | [2] -0.105 | [3] 0.044 | [4] 0.031 | pinometostat 0.018 | [5] 0.051 | [6] 0.107 | [7] 0.016 | [8] -0.028 | [9] 0.002 | [10] -0.006 | Nexturastat A -0.043 | vemurafenib 0.017 | [11] 0.072 | [12] -0.091 | givinostat 0.029 | barasertib 0.012

NELFB isoform 2 (UniProt Q8WX92)
Chain of UniProt Q8WX92 (Q8WX92 whole entry, looked up): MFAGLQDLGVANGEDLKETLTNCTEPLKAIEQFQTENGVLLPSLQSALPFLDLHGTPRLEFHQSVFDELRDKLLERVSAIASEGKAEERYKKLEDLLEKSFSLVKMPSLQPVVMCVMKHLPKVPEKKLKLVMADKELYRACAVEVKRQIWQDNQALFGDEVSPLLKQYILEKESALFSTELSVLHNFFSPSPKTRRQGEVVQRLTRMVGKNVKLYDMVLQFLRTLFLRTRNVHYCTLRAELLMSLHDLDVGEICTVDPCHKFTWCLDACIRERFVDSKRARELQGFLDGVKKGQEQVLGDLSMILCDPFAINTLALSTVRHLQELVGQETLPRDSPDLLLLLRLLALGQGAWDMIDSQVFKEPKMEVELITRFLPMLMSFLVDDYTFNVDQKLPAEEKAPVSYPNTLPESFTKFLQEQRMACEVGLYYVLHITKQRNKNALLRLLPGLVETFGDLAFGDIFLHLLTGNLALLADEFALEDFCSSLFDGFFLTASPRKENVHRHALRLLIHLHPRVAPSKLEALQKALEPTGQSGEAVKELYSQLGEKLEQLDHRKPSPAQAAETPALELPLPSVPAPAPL
inactive: IRAK-1-4 Inhibitor I -0.03 | ibrutinib -0.045 | [1] -0.144 | ralimetinib -0.067 | [2] -0.154 | [3] -0.112 | [4] 0.001 | pinometostat 0.022 | [5] 0.017 | [6] 0.042 | [7] -0.026 | [8] -0.062 | [9] 0.035 | [10] 0.05 | Nexturastat A -0.032 | vemurafenib 0.06 | [11] 0.08 | [12] -0.007 | givinostat 0.069 | barasertib 0.046

NECTIN2 (UniProt Q92692)
Chain of UniProt Q92692 (Q92692 whole entry, looked up): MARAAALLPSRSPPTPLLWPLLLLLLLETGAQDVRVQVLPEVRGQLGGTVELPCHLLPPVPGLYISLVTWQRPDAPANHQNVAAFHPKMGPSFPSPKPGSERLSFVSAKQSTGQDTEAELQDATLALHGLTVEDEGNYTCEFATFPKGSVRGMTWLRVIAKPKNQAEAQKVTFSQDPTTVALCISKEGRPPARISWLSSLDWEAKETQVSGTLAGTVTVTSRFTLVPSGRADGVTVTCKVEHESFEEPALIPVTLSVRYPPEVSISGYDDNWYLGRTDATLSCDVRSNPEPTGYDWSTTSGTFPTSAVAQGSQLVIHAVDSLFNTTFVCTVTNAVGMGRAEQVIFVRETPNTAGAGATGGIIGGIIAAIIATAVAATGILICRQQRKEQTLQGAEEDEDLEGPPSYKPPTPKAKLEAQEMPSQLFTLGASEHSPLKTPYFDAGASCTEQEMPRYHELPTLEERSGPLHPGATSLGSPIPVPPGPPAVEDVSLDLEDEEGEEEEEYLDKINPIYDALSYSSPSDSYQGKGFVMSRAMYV
inactive: IRAK-1-4 Inhibitor I 0.025 | ibrutinib 0.02 | [1] -0.023 | ralimetinib -0.035 | [2] -0.03 | [3] 0.182 | [4] 0.024 | pinometostat 0.009 | [5] -0.015 | [6] 0 | [7] -0.006 | [8] -0.026 | [9] 0.037 | [10] -0.049 | Nexturastat A -0.117 | vemurafenib 0.016 | [11] 0.019 | [12] 0.005 | givinostat -0.025 | barasertib -0.024
